Screening results: PubChem, National Center for Advancing Translational Sciences (NCATS)
GLA spleen mod – inhibitors or activators of human alpha-galactosidase in spleen homogenate; P06280; human spleen homogenate, 4MU-alpha-Gal fluorescence, 40 min; Potency, µM (titrated, usually from 80 µM), for the others: at the highest dose activity change, negative = inhibition, most hits filed as inhibitors; hit rate 0.008% among 240,000; AID 2107;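 note: potency is the fitted concentration of half-maximal effect; 0% = enzyme with vehicle and -100% = no enzyme basal signal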
Target sequence (P06280 32-429 limits assumed): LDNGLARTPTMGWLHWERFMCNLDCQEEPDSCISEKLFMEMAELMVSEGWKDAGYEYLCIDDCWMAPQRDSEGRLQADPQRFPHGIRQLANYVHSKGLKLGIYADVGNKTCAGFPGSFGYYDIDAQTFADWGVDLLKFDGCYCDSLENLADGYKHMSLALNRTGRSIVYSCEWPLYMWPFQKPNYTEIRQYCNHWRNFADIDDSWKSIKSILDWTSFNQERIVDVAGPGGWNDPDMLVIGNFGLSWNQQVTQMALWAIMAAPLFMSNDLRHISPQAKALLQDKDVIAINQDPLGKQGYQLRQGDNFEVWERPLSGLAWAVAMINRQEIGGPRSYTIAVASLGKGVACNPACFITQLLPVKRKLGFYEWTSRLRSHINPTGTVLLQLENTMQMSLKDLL
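qHTS titration in buffer at pH 5.0. Alpha-galactosidase activity in spleen homogenate was measured via 4-methylumbelliferone release from 1 mM fluorogenic substrate after 40 min at 37C and a pH 10 stop. AC50 came from Hill fits of control-normalized data.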
GAA inhib – blocks human lysosomal alpha-glucosidase. P10253. purified human GAA, 4-MU-alpha-glucoside fluorescence. Potency, µM (top dose mostly 76.9 µM), without a hit: at the highest dose activity change, negative = inhibition, usual class: inhibitors. hit rate 0.005% among 200,000. AID 1466;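 note: potency is the fitted concentration of half-maximal effect; plate controls were uninhibited enzyme wells for no effect and no-enzyme background for full effect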
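Enzyme (4 nM final) mixed with compound (up to 77 uM), then 4-MU-alpha-D-pyranoside (400 uM final) added; 20 min at room temperature, pH 5.0. Reaction stopped at pH 10, fluorescence read, AC50 derived by Hill fit.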
GLA inh pH 4.5 – alpha-galactosidase A (human) inhibition, pH 4.5; 230,000 tested, under 10 active; P06280; purified enzyme, 4-MU-alpha-Gal fluorescence, pH 4.5; AID 1467; activity change, negative = inhibition, % at 105 µM;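 note: 0% = full activity with enzyme and -100% = basal without enzyme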
N370S GC – N370S glucocerebrosidase modulation, Gaucher chaperone candidate. hit rate 0.092% among 330,000. Potency, µM (top dose mostly 59.4 µM), for inactives: at the highest dose activity change, negative = inhibition, actives largely listed as inhibitors. N370S GC spleen homogenate, 4MU-glucoside fluorescence. AID 2101. P04062;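 note: potency is the fitted concentration of half-maximal effect; 0% = full enzyme activity and -100% = no enzyme basal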
GAA glycogen mod – GAA glycogen-cleavage inhibition or activation | recombinant GAA, glycogen substrate, Amplex Red glucose oxidase fluorescence | Potency, µM (highest dose often 76.4 µM), for the others: at the top dose activity change, negative = inhibition, hits mostly inhibitors | hit rate 0.38% among 300,000;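 note: potency is the fitted concentration of half-maximal effect; 0% = full enzyme reaction and -100% = no-enzyme basal signal; the screen sought inhibitors and activators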
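Recombinant enzyme (4 nM final) with compounds titrated up to 77 uM and bovine liver glycogen (30 ug) in citrate pH 5.0, 0.01% Tween-20, 37 C 40 min. Released glucose detected by Amplex Red/glucose oxidase (Ex 573/Em 610); AC50 from Hill fits.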
GAA spleen mod – inhibitors or activators of human alpha-glucosidase in spleen homogenate. human spleen homogenate, 4-MU-alpha-glucoside fluorescence. Potency, µM (series often up to 79.9 µM), for the others: at the highest dose activity change, negative = inhibition, most hits filed as inhibitors. hit rate 0.006% among 240,000. AID 2112;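 note: potency is the fitted concentration of half-maximal effect; 0% = enzyme with vehicle and -100% = no enzyme basal signal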
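AC50 values come from Hill-equation fits of concentration-response data, normalized to no-enzyme and full-activity controls. Enzyme source: 1 ug human spleen homogenate; 1 mM fluorogenic 4-MU glucoside, pH 5.0 citrate buffer, 37 C, 40 min.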
Starred values were filed as active, the others as inactive; [ ] = another dose, or the depositor's remark. An excerpt weighted towards active compounds, which were near 0.43% of everything screened. Calls come from the whole dose curve; as a rule, active = well fitted curve in the direction sought with a large enough effect; inconclusive = small, poorly fitted or top-dose-only effect, or another doubt; inactive = no such curve, though single readings can be large; an effect the other way counts as inactive or inconclusive.

Results for CCOC(=O)CCCNC(=O)N1CCc2nc(-c3ccccc3)c3c(c2C1)CO[C@@H](C)C3 ?
GLA spleen mod: 3%[17.5 µM]; GLA inh pH 4.5: 7; N370S GC: -9%[12.8 µM]; GAA spleen mod: -7%[17.4 µM]

What do the screens show for `CC1(C)CN(c2ccccc2)N(C(=O)c2ccc(C#N)cc2)C1=O`?
GLA spleen mod: 12%; GAA inhib: -1%; GLA inh pH 4.5: -1; N370S GC: 11%; GAA glycogen mod: 20µM*; GAA spleen mod: -1%

Results for CCOC(=O)c1c(/N=C/c2ccccc2O)sc2c1CCC2 ?
GLA spleen mod: 4%; GAA inhib: 4%; GLA inh pH 4.5: 0; N370S GC: 1%; GAA glycogen mod: 18µM*; GAA spleen mod: 0%

What do the screens show for `CCOc1ccc(CCNC(=O)CCCc2nnc3n(CC)c(=O)c4sccc4n23)cc1OCC`?
GAA glycogen mod: 16%[76.3 µM]

What do the screens show for `CCCCS(=O)(=O)N1C2=NC(C(=O)OC)=C(C(=O)OC)[C@@H]3Nc4ccccc4[C@]23C[C@H]1C(=O)OC`?
GLA spleen mod: -4%[17.5 µM]; GLA inh pH 4.5: 6; N370S GC: 2%[12.8 µM]; GAA spleen mod: -6%[17.4 µM]

Results for O=C1/C(=C\c2ccc(O)c(O)c2)C(c2ccccc2)=NN1c1ccccc1 ?
GLA spleen mod: 2%; GAA inhib: 4%; GLA inh pH 4.5: -1; N370S GC: 4%; GAA glycogen mod: 4µM*; GAA spleen mod: -2%

What do the screens show for `Cc1cccc2c3c(ccc12)C1=C(C(=O)C3=O)[C@@H](C)CO1`?
GLA spleen mod: -8%; N370S GC: -10%; GAA spleen mod: 3%

What do the screens show for `COc1ccc2c(c1)C(c1ccccc1C)CC(=O)O2` (configuration not stated)?
GLA spleen mod: 10%[119 µM]; GLA inh pH 4.5: -14; N370S GC: 2%[89.1 µM]; GAA spleen mod: 6%[119 µM]

How did CCCC[C@@H](C)/C=C(C)/C=C(\C)C(=O)NC1=C[C@@](O)(/C=C/C=C/C=C/C(=O)NC2=C(O)CCC2=O)[C@@H]2O[C@@H]2C1=O do in these assays?
GLA spleen mod: 1%; N370S GC: 0%; GAA spleen mod: 1%

How did COc1ccc(Cc2c(C)nn(-c3nc(C)c(C(=O)Nc4ccc(C)cc4C)s3)c2C)cc1 do in these assays?
GAA glycogen mod: 5%[76.3 µM]

Results for COc1cccc(-c2nccc(NCc3cccs3)n2)c1 ?
GLA spleen mod: 5%; N370S GC: 4µM*; GAA spleen mod: 9%

How did O=C(Nc1ccc(N2CCOCC2)c2nonc12)C1CCCC1 do in these assays?
GLA spleen mod: -2%; GAA inhib: 0%; GLA inh pH 4.5: 5; N370S GC: 1%; GAA glycogen mod: 7%; GAA spleen mod: -1%

How did CCCCCC1(C)NC(=S)N(c2ccccc2)N1 (configuration not stated) do in these assays?
GLA spleen mod: 0%; GAA inhib: -4%; GLA inh pH 4.5: -3; N370S GC: -5%; GAA glycogen mod: 35µM*; GAA spleen mod: -2%

Results for Cc1[nH]c2ccccc2c1/C=N/Nc1nc2ccccc2[nH]1 ?
GLA spleen mod: 9%; GLA inh pH 4.5: -4; N370S GC: 21%; GAA glycogen mod: inconclusive; GAA spleen mod: 2%

How did CN1CCN(S(=O)(=O)c2cccc(C(=O)Nc3sc4c(c3-c3nc5ccccc5[nH]3)CCCC4)c2)CC1 do in these assays?
GLA spleen mod: -12%; GAA inhib: -2%; GLA inh pH 4.5: -1; N370S GC: 11µM*; GAA glycogen mod: -3%; GAA spleen mod: -11%
